Results on eight compounds are retold here after PubChem BioAssay (NCI).

Structures are written as SMILES. The panel holds about 83,000 compounds, 20% with a hit somewhere; the sample as a whole holds those more often.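 Method: cells in 96-well plates; compound added at one concentration; 48 h incubation; percent growth measured; values under 10 scored active.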 Unmarked numbers belong to inactive results. Active and inactive are the calls of the source.

Assay in all cases: NCI-60 one-dose screen, 48 h (100 = growth as untreated, 0 = no growth, -100 = all killed)
What all share (conditions): 10 µM unless noted

Experiment [1] has as its system NCI-H23 lung.
Experiment [2] relates to NCI-H226 lung.
The test system of experiment [3] is NCI-H322M lung.
Experiment [4] has as its system HOP-62 NSCLC.
In experiment [5] the test system is NCI-H460 lung.
For experiment [6], the system named is HOP-92 NSCLC.
Experiment [7] concerns NCI-H522 lung.
Experiment [8] has as its system A549/ATCC NSCLC.
In experiment [9] the test system is 786-0 renal.
In experiment [10] the test system is COLO 205 colon.
The test system of experiment [11] is DU-145 prostate.
Experiment [12] relates to K-562 leukemia.
Experiment [13] deals with MALME-3M melanoma.
Experiment [14] has as its system RXF 393 renal.
Experiment [15] relates to SF-268 CNS.
Experiment [16] deals with SF-295 CNS.
Experiment [17] concerns SF-539 CNS.
In experiment [18] the test system is UACC-257 melanoma.
Experiment [19] relates to M14 melanoma.
For experiment [20], the system named is MDA-MB-231 breast.

For `CCN(C(C)=O)c1ccc([N+](=O)[O-])cc1`, the growth in experiment [1] is 101%; in [2], 99.3%; in [3] it was 103%; in [4], 95.4%; in [5], 104%; in [6], 98.7%. For the same compound, the growth in [7] was 104%; in [8], 91.8%; in experiment [9], 102%; in [10], 110%; in experiment [11], 110%; in [12] it was 107%. In addition, the growth in experiment [13] is 101%; in [14] it was 106%; in experiment [15], 103%; in experiment [16] it was 108%; in experiment [17], 109%; in experiment [18], 94.9%. The growth in [19] was 113%.

As for `CC(C)(N)CO[C@H]1C[C@H]2CC[C@@]1(C)C2(C)C`, the growth was 94.7% in experiment [1]; 88.5% in [2]; 96.5% in [3]; 106% in experiment [4]; 97.8% in experiment [5]; 89.2% in [6]. Moreover, the growth in experiment [7] was 92.4%; in [8] it was 96.8%; in experiment [9] it was 97.6%; in experiment [10] it was 109%; in experiment [11] it was 102%; in [12], 123%. In addition, the growth in experiment [13] is 97.1%; in experiment [14], 87.6%; in experiment [15], 91.5%; in experiment [16], 97.7%; in experiment [17], 99.4%; in experiment [18] it was 97.1%. For the same compound, the growth in experiment [19] was 90%.

For the compound `COc1ccc(/C=C\C(=O)/C=C/c2ccc(OC)cc2)cc1`, the growth in experiment [1] is 84.7%; in experiment [2] it was 81.4%; in experiment [3] it was 99.6%; in experiment [4] it was 95.4%; in experiment [5] it was 107%; in experiment [6], 109%. The growth is 94.7% in experiment [7]; 102% in experiment [8]; 83.5% in experiment [9]; 107% in experiment [10]; 96.4% in experiment [11]; 9.76% (active) in [12]. Moreover, the growth was 95.1% in [13]; 100% in experiment [14]; 105% in [15]; 101% in [16]; 62.8% in experiment [17]; 106% in experiment [18]. Moreover, the growth in experiment [19] is 40.2%.

Consider `COc1ccc(C2CC(c3ccccc3)=Nc3ccccc3S2)cc1` (centres undefined), for which the growth is 98% in [1]; 98.2% in experiment [2]; 90.3% in experiment [3]; 98.7% in experiment [4]; 105% in experiment [5]; 87.1% in experiment [6]. Also, the growth is 77.6% in experiment [7]; 111% in experiment [8]; 98.2% in experiment [9]; 97.1% in experiment [10]; 99.8% in experiment [11]; 77.9% in [12]. Besides, the growth in experiment [13] is 82.5%; in experiment [20], 98.9%; in [15], 105%; in [17], 111%; in experiment [18], 103%; in experiment [19], 106%.

With `COc1cc(OC)c(NC(=O)C(Sc2nc(C)cc(C)c2C#N)c2ccccc2)cc1Cl` (centres undefined), the growth in [1] was 96.6%; in experiment [2], 102%; in experiment [3], 106%; in [4], 65.5%; in experiment [5], 110%; in [6], 80.9%. Also, the growth is 82.1% in experiment [7]; 92.6% in experiment [8]; 73.6% in experiment [9]; 104% in [10]; 102% in experiment [11]; 105% in experiment [12]. Also, the growth is 106% in [20]; 73.5% in experiment [14]; 85.9% in experiment [15]; 83.8% in experiment [17]; 114% in experiment [18]; 97.1% in experiment [19].

Consider `CCCCN(C(=O)CC)c1ccccc1`, for which the growth in experiment [1] is 99.9%; in [2] it was 107%; in [3] it was 97.9%; in [4], 105%; in [5], 103%; in experiment [6], 109%. The growth in [7] was 95.3%; in experiment [8] it was 96.5%; in experiment [9], 99.2%; in experiment [10], 99.7%; in experiment [11], 99.7%; in [13] it was 100%. Besides, the growth is 105% in [20]; 115% in [14]; 98.6% in experiment [15]; 99.8% in experiment [16]; 100% in experiment [17]; 95.5% in experiment [18]. Moreover, in [19], the growth is 91.8%.

Turning to `CC(=O)NNC(=S)N/C=C/c1c(C)ccc([N+](=O)[O-])c1[N+](=O)[O-]`, the growth was 94.8% in experiment [1]; 110% in experiment [2]; 111% in experiment [3]; 103% in experiment [4]; 102% in experiment [5]; 100% in experiment [6]. Besides, the growth in experiment [7] was 87.8%; in [8], 102%; in experiment [9], 97.2%; in experiment [10], 101%; in experiment [11], 104%; in [12], 102%. In addition, the growth in [20] was 99.3%; in [14], 105%; in experiment [15], 96.7%; in experiment [16], 103%; in experiment [17], 99.7%; in [18], 99.6%. Besides, the growth in experiment [19] was 89.6%.

As to `COC1OC(C(COC(C)=O)OC(C)=O)C(OC(C)=O)C(OC(C)=O)C1OC(C)=O` (centres undefined), the growth in experiment [1] is 112%; in [2], 99.4%; in experiment [3], 115%; in [4] it was 99.3%; in experiment [5], 112%; in [6] it was 128%. For the same compound, the growth in experiment [7] is 103%; in [8], 106%; in [9], 107%; in [10] it was 116%; in [11], 115%; in experiment [12] it was 119%. For the same compound, the growth in experiment [20] was 126%; in [14], 115%; in [15], 113%; in [17], 92%; in [18], 110%; in experiment [19], 106%.
